According to the supplement of paper PMC10037445:
In all, about 2,900 compounds were measured (“NF-kB SEAP reporter activity, fold change vs agonist alone”: median about 0.99, highest 2% from about 2.6 on). What follows is part of a selection rich in the highest values, with near analogues and random picks from the rest.

What was measured:
RAW-Dual [1] = assay: NF-kB SEAP reporter activity, fold change vs agonist alone; cytotoxicity flag (confluency mask): not cytotoxic; higher = enhanced NF-kB activity
Summary of the method: (§1)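 After 50 nL of library stock was delivered by pin tool to RAW-Dual macrophages (50,000 cells/well, DMEM, 384-well plates), a PRR agonist was added 1 h later and the plates were kept at 37 °C, 5% CO2. Twenty hours later, IRF was read from supernatant by QuantiLuc luminescence and NF-κB by QuantiBlue absorbance at 620 nm. Reporter activity is stated as fold change over agonist-alone wells. Wells with IncuCyte confluency under 70% of agonist controls in both mask sets were counted as cytotoxic.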

RAW-Dual [2] = assay: NF-kB SEAP reporter activity, fold change vs agonist alone; higher = enhanced NF-kB activity; settings: library stock concentration (final ~1000-fold dilution): 10 mM
Summary of the method: as §1

RAW-Dual [3] = assay: NF-kB SEAP reporter activity, fold change vs agonist alone; cytotoxicity flag (confluency mask): cytotoxic (confluency <70% of control); higher = enhanced NF-kB activity
Summary of the method: as §1

[4] = agonist: ODN 1826 (TLR9) 0.5 ug/mL
[5] = agonist: Pam2CSK4 (TLR2/6) 0.1 ug/mL
[6] = agonist: Pam3CSK4 (TLR2/1) 0.1 ug/mL
[7] = cytotoxicity flag (confluency mask): not cytotoxic, agonist: Imiquimod (TLR7) […]
[8] = cytotoxicity flag (confluency mask): not cytotoxic, agonist: MPLA (TLR4) […]
[9] = cytotoxicity flag (confluency mask): cytotoxic (confluency <70% of control), agonist: Imiquimod (TLR7) […]
[10] = cytotoxicity flag (confluency mask): cytotoxic (confluency <70% of control), agonist: MPLA (TLR4) […]

Question: `O=C(NC1=CC(=O)[C@@H]2O[C@@H]2[C@@H]1O)c1ccccc1O` (library stock concentration (final ~1000-fold dilution): 10 mM) was tested. Which “NF-kB SEAP reporter activity” value (RAW-Dual [1]; agonist: LPS (TLR4) 0.1 ug/mL) did it give?
Answer: 0.954

Question: And the “NF-kB SEAP reporter activity” value (RAW-Dual [1]; [4])?
Answer: 0.718

Question: And the “NF-kB SEAP reporter activity” value (RAW-Dual [1]; [5])?
Answer: 0.356

Question: What about the “NF-kB SEAP reporter activity” value (RAW-Dual [1]; [6]) of the same compound?
Answer: 0.314

Question: How did the “NF-kB SEAP reporter activity” value (RAW-Dual [1]; agonist: LPS (TLR4) 0.1 ug/mL) turn out when `CS(=O)(=O)O.O=C(OC1CC2CC3CC(C1)N2CC3=O)c1c[nH]c2ccccc12` (configuration not stated) (library stock concentration (final ~1000-fold dilution): 10 mM) was run?
Answer: 0.646

Question: What about the “NF-kB SEAP reporter activity” value (RAW-Dual [1]; [4]) of the same compound?
Answer: 0.571

Question: And the “NF-kB SEAP reporter activity” value (RAW-Dual [1]; [5])?
Answer: 0.906

Question: And the “NF-kB SEAP reporter activity” value (RAW-Dual [1]; [6])?
Answer: 0.497

Question: For `CS(=O)(=O)O.O=C(OC1CC2CC3CC(C1)N2CC3=O)c1c[nH]c2ccccc12` (configuration not stated), which “NF-kB SEAP reporter activity” value (RAW-Dual [2]; [7]) is on record?
Answer: 0.712

Question: What about the “NF-kB SEAP reporter activity” value (RAW-Dual [2]; [8]) of the same compound?
Answer: 0.75

Question: For `CCNC(=O)C#Cc1ccc2c(c1)NC(=O)/C2=C(\Nc1ccc(CN(C)C)cc1)c1ccccc1` (library stock concentration (final ~1000-fold dilution): 10 mM), which “NF-kB SEAP reporter activity” value (RAW-Dual [3]; agonist: LPS (TLR4) 0.1 ug/mL) is on record?
Answer: 0.241

Question: What about the “NF-kB SEAP reporter activity” value (RAW-Dual [3]; [4]) of the same compound?
Answer: 0.173

Question: And the “NF-kB SEAP reporter activity” value (RAW-Dual [3]; [5])?
Answer: 0.074

Question: What about the “NF-kB SEAP reporter activity” value (RAW-Dual [3]; [6]) of the same compound?
Answer: 0.121

Question: With `CCNC(=O)C#Cc1ccc2c(c1)NC(=O)/C2=C(\Nc1ccc(CN(C)C)cc1)c1ccccc1` as the compound, how does the “NF-kB SEAP reporter activity” value (RAW-Dual [2]; [9]) read?
Answer: 0.134

Question: And the “NF-kB SEAP reporter activity” value (RAW-Dual [2]; [10])?
Answer: 0.297

Question: What does the source list for `C=CC(=O)Nc1cccc(Nc2nc(Nc3ccc(OCCOC)cc3)ncc2F)c1`?
Answer: NF-kB SEAP reporter activity (RAW-Dual [2]; [7]): 1.11; NF-kB SEAP reporter activity (RAW-Dual [2]; [8]): 1.69

Question: What does the source list for `Cc1cnc(Nc2ccc(N3CCN(C)CC3)cc2)nc1Nc1cccc(S(=O)(=O)NC(C)(C)C)c1`?
Answer: NF-kB SEAP reporter activity (RAW-Dual [2]; [7]): 1.01; NF-kB SEAP reporter activity (RAW-Dual [2]; [8]): 0.945

Question: `C=CC(=O)Nc1cccc(Nc2nc(Nc3ccc(OCCOC)cc3)ncc2F)c1` (library stock concentration (final ~1000-fold dilution): 10 mM) was tested. Which “NF-kB SEAP reporter activity” value (RAW-Dual [1]; agonist: LPS (TLR4) 0.1 ug/mL) did it give?
Answer: 1.12

Question: What about the “NF-kB SEAP reporter activity” value (RAW-Dual [1]; [4]) of the same compound?
Answer: 0.8

Question: And the “NF-kB SEAP reporter activity” value (RAW-Dual [1]; [5])?
Answer: 0.545

Question: What about the “NF-kB SEAP reporter activity” value (RAW-Dual [1]; [6]) of the same compound?
Answer: 0.672

Question: What does the source list for `C=CC(=O)Nc1cccc(Sc2nc(Nc3ccc(N4CCN(C)CC4)cc3)ncc2Cl)c1`?
Answer: NF-kB SEAP reporter activity (RAW-Dual [2]; [7]): 0.33; NF-kB SEAP reporter activity (RAW-Dual [2]; [8]): 0.408

Question: Which results are given for `C=CC(=O)Nc1cccc(Sc2nc(Nc3ccc(N4CCN(C)CC4)cc3)ncc2Cl)c1` (library stock concentration (final ~1000-fold dilution): 10 mM)?
Answer: NF-kB SEAP reporter activity (RAW-Dual [1]; agonist: LPS (TLR4) 0.1 ug/mL): 0.254; NF-kB SEAP reporter activity (RAW-Dual [1]; [4]): 0.205; NF-kB SEAP reporter activity (RAW-Dual [1]; [5]): 0.0814; NF-kB SEAP reporter activity (RAW-Dual [1]; [6]): 0.268

Question: What does the source list for `CCN(CC)CCOc1ccc(Nc2ncc3cc(-c4c(Cl)cccc4Cl)c(=O)n(C)c3n2)cc1`?
Answer: NF-kB SEAP reporter activity (RAW-Dual [2]; [9]): 0.492; NF-kB SEAP reporter activity (RAW-Dual [2]; [10]): 0.332

Question: Which results are given for `C=CCn1c(=O)c2cnc(Nc3ccc(N4CCN(C)CC4)cc3)nc2n1-c1cccc(C(C)(C)O)n1` (library stock concentration (final ~1000-fold dilution): 10 mM)?
Answer: NF-kB SEAP reporter activity (RAW-Dual [3]; agonist: LPS (TLR4) 0.1 ug/mL): 0.933; NF-kB SEAP reporter activity (RAW-Dual [3]; [4]): 0.203; NF-kB SEAP reporter activity (RAW-Dual [3]; [5]): 0.914; NF-kB SEAP reporter activity (RAW-Dual [3]; [6]): 1.07

Question: What does the source list for `Cc1cnc(Nc2ccc(N3CCN(C)CC3)cc2)nc1Nc1cccc(S(=O)(=O)NC(C)(C)C)c1` (library stock concentration (final ~1000-fold dilution): 10 mM)?
Answer: NF-kB SEAP reporter activity (RAW-Dual [1]; agonist: LPS (TLR4) 0.1 ug/mL): 7; NF-kB SEAP reporter activity (RAW-Dual [1]; [4]): 0.913; NF-kB SEAP reporter activity (RAW-Dual [1]; [5]): 2.15; NF-kB SEAP reporter activity (RAW-Dual [1]; [6]): 0.84

Question: For `Cc1cnc(Nc2ccc(OCCN3CCCC3)cc2)nc1Nc1cccc(S(=O)(=O)NC(C)(C)C)c1`, which “NF-kB SEAP reporter activity” value (RAW-Dual [2]; [9]) is on record?
Answer: 3.13

Question: What about the “NF-kB SEAP reporter activity” value (RAW-Dual [2]; [10]) of the same compound?
Answer: 2.73

Question: With `Cc1cnc(Nc2ccc(OCCN3CCCC3)cc2)nc1Nc1cccc(S(=O)(=O)NC(C)(C)C)c1` (library stock concentration (final ~1000-fold dilution): 10 mM) as the compound, how does the “NF-kB SEAP reporter activity” value (RAW-Dual [3]; agonist: LPS (TLR4) 0.1 ug/mL) read?
Answer: 4.34

Question: And the “NF-kB SEAP reporter activity” value (RAW-Dual [3]; [4])?
Answer: 1.22

Question: And the “NF-kB SEAP reporter activity” value (RAW-Dual [3]; [5])?
Answer: 2.05

Question: What about the “NF-kB SEAP reporter activity” value (RAW-Dual [3]; [6]) of the same compound?
Answer: 3.55

Question: `C=CCn1c(=O)c2cnc(Nc3ccc(N4CCN(C)CC4)cc3)nc2n1-c1cccc(C(C)(C)O)n1` was tested. Which “NF-kB SEAP reporter activity” value (RAW-Dual [2]; [9]) did it give?
Answer: 1.14

Question: What about the “NF-kB SEAP reporter activity” value (RAW-Dual [2]; [10]) of the same compound?
Answer: 0.798

Question: For `CCN(CC)CCOc1ccc(Nc2ncc3cc(-c4c(Cl)cccc4Cl)c(=O)n(C)c3n2)cc1` (library stock concentration (final ~1000-fold dilution): 10 mM), which “NF-kB SEAP reporter activity” value (RAW-Dual [3]; agonist: LPS (TLR4) 0.1 ug/mL) is on record?
Answer: 0.238

Question: And the “NF-kB SEAP reporter activity” value (RAW-Dual [3]; [4])?
Answer: 0.236

Question: What about the “NF-kB SEAP reporter activity” value (RAW-Dual [3]; [5]) of the same compound?
Answer: 0.0747

Question: And the “NF-kB SEAP reporter activity” value (RAW-Dual [3]; [6])?
Answer: 0.145
